# Measurements published in PubChem BioAssay AID903 (National Center for Advancing Translational Sciences (NCATS), 2007).
# In all, about 55,000 compounds went through this assay and about 340 (0.62%) were called active. About 3% were inconclusive and are not listed. This excerpt belongs to a sample that is enriched for actives. A number with no mark means an inactive call. Calls come from the whole dose curve; as a rule, active = well fitted cell-killing curve with a large enough effect; inconclusive = small, poorly fitted or top-dose-only effect; inactive = no such curve, though single readings can be large or run the other way.
# Assay: qHTS Screen for Compounds that Selectively Target Cancer Cells with p53 Mutations: Cytotoxicity of p53 Null Cells at the Permissive Temperature; note: nearly all actives have a fitted effect of over 55% in size;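 for activity change, negative = cytotoxicity: 0% = DMSO only and -100% = full killing by 100 µM tamoxifen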
# Details: H1299-neo p53 null cells, ATP luminescence, 24 h, 32C; series mostly up to 46.1 µM; activity change, negative = cytotoxicity: at the top concentration
# Method in brief: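 Overnight 37C seeding (600 cells/well) of H1299-neo preceded a 24 hr, 32C exposure to compounds up to 46 uM. ATP levels, read by luminescence after 20 min at RT, indicated surviving cells.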
# Potency is the fitted concentration of half-maximal effect.
SMILES,"activity change, negative = cytotoxicity [%]",Potency
Cc1cccc(C)c1-n1ncc(C(=O)NCCCN2CCCCC2)c1C1CCN(C(=O)OC(C)(C)C)CC1,7.41,
COC(=O)c1c(NC(=O)c2ccc(Cl)c(Cl)c2)sc2c1CCCC2,3.23,
CCOc1ccc(C(=O)Nc2ccc3nc4c(c(Nc5ccccc5OC)c3c2)CCCC4)cc1,-13,
O=C(NCc1ccccc1)C(=O)NCC(c1ccco1)S(=O)(=O)c1ccc(Cl)cc1 (configuration not stated),7.23,
CCOc1ccccc1CNC(=O)Nc1cn(CC(C)C)c(=O)c2ccccc12,6.21,
Cc1ccc(CSc2nc3ccsc3c(=O)n2CCC(C)C)cc1,-2.95,
O=c1c(Cl)c(NCc2ccc(F)cc2Cl)cnn1C12CC3CC(CC(C3)C1)C2,-3.19,
O=C(Cn1cnc2c(oc3ccccc32)c1=O)Nc1ccc(OC(F)(F)F)cc1,-6.42,
Cc1cccc(OCc2ccc(C(=O)Nc3ccc(F)cc3)cc2)c1,-16.1,
Cc1cc(SCC(=O)NCCN2C(=O)CSC2=O)nc2ccccc12,-4.2,
COc1ccc2c(c1)Cc1sc(NC(=O)c3ccccc3Br)nc1-2,-29.5,
Cc1cccc(N2CCN(C(=O)c3ccc(Nc4nc5ccccc5n5nnnc45)cc3)CC2)c1C,-5.36,
O=C(COc1ccccc1)OCc1cc(=O)n2nc(-c3cccs3)sc2n1,2.83,
CCc1ccc(CNC(=O)C2CCN(c3nn4cc(-c5ccc(F)cc5)nc4s3)CC2)cc1,0.0691,
Cc1ccc2nc3c(cc(C(=O)NC4CCCCC4)c(=N)n3C(C)C)c(=O)n2c1,2.45,
CCOc1ccc(NC(=O)c2ncoc2-c2ccco2)cc1,,12.6 µM (active)
CCOC(=O)CN1C(C(=O)c2ccccc2)=C(OC(=O)C(C)(C)C)c2ccccc2S1(=O)=O,-1.26,
O=C(Nc1ccc(OC(F)(F)F)cc1)C1CCCN(S(=O)(=O)c2ccc(Br)s2)C1 (configuration not stated),1.93,
CCCCOc1ccc(CN2C(=O)C(=O)c3cc(Br)cc(C)c32)cc1OC,,35.5 µM (active)
CN(C(=O)CSc1nc2ccccc2n1Cc1ccccc1C#N)c1ccccc1,2.24,
Cc1cc(C)cc(OC(C)C(=O)Nc2nc3c(s2)CCCC3)c1 (configuration not stated),7.37,
Cc1ccc(NC(=S)NC(=O)/C=C/c2ccc(Cl)cc2)cc1,0.296,
CCN(Cc1ccccc1)C(=O)c1cn(-c2cccc(OC)c2)c(=O)c2ccccc12,3.16,
Cc1nn2c(=O)cc(COC(=O)c3cccc(NC(=O)COc4ccccc4Cl)c3)nc2s1,,12.6 µM (active)
Cc1c(NC(=O)C(C)(C)C)cccc1-c1nc2ccccc2s1,,10 µM (active)
COc1ccc2oc(-c3cccc(NC(=O)CSc4ccc(Cl)cc4)c3)nc2c1,-26.4,

SMILES,"activity change, negative = cytotoxicity [%]",Potency
COc1ccc(CNC(=O)c2ccc3c(O)c(S(=O)(=O)c4ccccc4)c(=O)[nH]c3c2)cc1,-14.3,
COC(=O)CSc1ccc2nnc(CCNS(=O)(=O)c3ccc(C)cc3)n2n1,0.172,
CCOc1ccc(CCNC(=O)c2cc3c(=O)n(C)c4ccccc4c3n2C)cc1,-5.8,
O=C(CSc1nc2ccccc2[nH]1)Nc1nc(-c2ccccc2)c(-c2ccccc2)o1,36,
Cn1nnc2c(N3CCN(c4ccccc4)CC3)ncnc21,2.99,
CCOC(=O)NC(=O)CSc1nnc(SCCC(=O)O)s1,-2.55,
COc1ccc(-c2nc(SCC(=O)N3CCCCC3C)n[nH]2)cc1 (configuration not stated),-7.2,
CCCN(CCC)c1c([N+](=O)[O-])c(=O)oc2ccccc12,3.8,
COc1ccc(-c2cc(C(=O)Nc3sc4c(c3C(N)=O)CCCC4)no2)cc1,0.619,
CCC(=O)N1CCc2cc(S(=O)(=O)CCC(=O)N3CCN(c4ccccc4F)CC3)ccc21,9.11,
Cc1ccc(C(=O)Nc2ccc3[nH]c(=O)c(=O)[nH]c3c2)cc1,-11.2,
O=C(Nc1c2c(nc3ccccc13)CCCC2)c1ccccc1Br,-2.95,
Cc1c(NC(=O)Cc2ccccc2)cccc1-c1nc2cccnc2s1,2.04,
COc1ccc(S(=O)(=O)n2nc(C)c(S(=O)(=O)N3CCCCCC3)c2C)cc1,-2.68,
O=C(COc1nc2ccccc2nc1N1CCOCC1)NCC(F)(F)F,-4.1,
Cc1ccccc1NC(=O)c1c(NC(=O)c2ccccc2F)sc2c1CCC(C)C2 (configuration not stated),1.58,
COc1ccc(-n2ccn(CC(=O)Nc3ccc(C)c(C)c3)c(=O)c2=O)cc1OC,8.42,
COc1ccc(CNC(=O)CS(=O)Cc2nc(-c3cccc(C)c3)oc2C)cc1 (configuration not stated),-2.83,
Cc1ccc(-c2nnc(SCC(=O)N/N=C/c3cccs3)n2-c2ccc(C)cc2)cc1,-10.3,
CCOC(=O)C1=C(c2ccccc2)Nc2ncnn2C1c1ccc(Cl)cc1 (configuration not stated),24.7,
CN(C)CCCO/N=C(\c1ccccc1)c1ccncc1,3.09,
CCN(CC)S(=O)(=O)c1nnc(NC(=O)COc2ccccc2Cl)s1,-17.3,
COc1ccc(NC(=O)CSc2nc3ncccc3[nH]2)c(OC)c1,-12.6,
CCCn1c(=N)c(C(=O)NCc2ccccc2)cc2c(=O)n3cccc(C)c3nc21,11,
Cc1ccc(CN2CCC(CNC(=O)c3cnn(-c4ccccc4Cl)c3C3CCN(C(=O)OC(C)(C)C)CC3)CC2)cc1,15.7,
Cc1cc(-c2ccc(C)c(S(=O)(=O)N3c4ccccc4CC3C)c2)on1 (configuration not stated),13.3,
